Results on 40 sequences are retold here after the supplement of paper PMC10681739.

The test deals with T1, ETS1 (UniProt P14921).
T1 sequence: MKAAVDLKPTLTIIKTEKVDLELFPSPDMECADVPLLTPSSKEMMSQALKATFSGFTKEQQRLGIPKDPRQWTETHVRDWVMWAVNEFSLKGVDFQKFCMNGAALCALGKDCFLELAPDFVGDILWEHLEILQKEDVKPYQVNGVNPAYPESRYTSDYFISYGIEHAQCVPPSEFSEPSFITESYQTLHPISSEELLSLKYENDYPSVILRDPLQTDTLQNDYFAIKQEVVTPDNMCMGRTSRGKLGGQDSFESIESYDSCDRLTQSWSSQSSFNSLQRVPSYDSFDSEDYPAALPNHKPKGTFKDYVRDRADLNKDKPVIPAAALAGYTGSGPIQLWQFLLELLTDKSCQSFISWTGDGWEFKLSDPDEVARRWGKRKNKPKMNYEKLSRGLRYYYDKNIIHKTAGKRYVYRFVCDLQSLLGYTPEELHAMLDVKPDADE
The experiment in a line: TF binding intensity (PBM fluorescence), negative control probe (arbitrary fluorescence units); higher = stronger binding. How it is done:
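gcPBM negative-control 36-bp genomic probes lacking TF binding sites. Each was incubated with recombinant human ETS1 or RUNX1 alone and detected by antibody fluorescence. Values are medians over replicate spots (4 spots for the ETS1-RUNX1 arrays, 3 for the ETS1-ETS1 array). The probes sit in constant array flanks that are not printed.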
As to “CCATTAGTTCATCTTACACTCTGCCCTTTAACGTGG (protein concentration 10 nM)”, the TF binding intensity came to 127.

As to “CATGAAGAATATAGCATTGTTTTGTATATGTTTTAA (protein concentration 10 nM)”, the TF binding intensity is 131.

“GGGGAAAATGAGCACAGGTGTGAAGCAGATCACAGG (protein concentration 10 nM)” displayed a TF binding intensity of 170.

“ATAGTACAAGCACTAGTCAAAGCTAGAGGTCACTCT (protein concentration 10 nM)” returned a TF binding intensity of 111.

As for “ACCTGGGTCTCTGACAGACACCCCAAACTTCAGTTC (protein concentration 10 nM)”, the TF binding intensity came out at 102.

For “CTTGACAGAGGTATGTGCTAGGATTGAATATGTGGG (protein concentration 10 nM)”, the TF binding intensity was found to be 131.

Sequence “CCAGTGCCCTTGAAATGAAATGGGACTTGCAAGGAG (protein concentration 10 nM)” showed a TF binding intensity of 121.

In turn, “ACTGCGCGCAGGGCCTGCAGCGGCAGCTGGACTGGG (protein concentration 10 nM)” yielded a TF binding intensity of 120.

Turning to “TCAGCCTGAGAGCTATGTGGGTGAATAAAAATAAAA (protein concentration 1 nM)”, the TF binding intensity came to 499.

For “TTATCAAGTGAATCAAGCCATTGTCGGGTCGAAATA (protein concentration 10 nM)”, the TF binding intensity turned out to be 117.

“GGGGCCTCGAAGGTCCTCCTGGACTGCAAGAGAGGA (protein concentration 10 nM)” gave a TF binding intensity of 131.

Turning to “AACTGTGACGTTACATTGCAAGGGCATGAATACAGG (protein concentration 10 nM)”, the TF binding intensity was 131.

“TCTTTATCTGTCAGTACCACACTGTCTATTCTCCCA (protein concentration 1 nM)” had a TF binding intensity of 502.

For the sequence “ATTCTTCTAATAATCCAGTTTGAGTGGATCCTCTGT (protein concentration 10 nM)”, the TF binding intensity is 112.

The sequence “GTTAAGTACCTGAATGAGCACTGGACCAGAGCCGGG (protein concentration 10 nM)” showed a TF binding intensity of 106.

Sequence “TCTTGTATTTTCCTAAAGATTTGTGTGCTGTTTCTC (protein concentration 10 nM)” had a TF binding intensity of 100.

The sequence “CAGTGCAGCTGTTTGCCATGTGGGCCCACACCACTG (protein concentration 10 nM)” yielded a TF binding intensity of 126.

Sequence “CCGACACTCCATGAGTTAGTTCAGTCCTCTGACACC (protein concentration 10 nM)” gave a TF binding intensity of 150.

Consider “CTGAAATTAACCCAAAGGTTGTGTGTGGACCTCCCT (protein concentration 10 nM)”, for which the TF binding intensity amounted to 109.

The sequence “CAACGCAGACTACTAACCACTAGAGAATCCCAAGGC (protein concentration 1 nM)” had a TF binding intensity of 485.

“CTTAGTTCAGTGTAAGGGGCCTGGTTGTTGGATTTT (protein concentration 10 nM)”: the TF binding intensity amounted to 119.

The sequence “AACTTGTCCCTGGAATGTGGTTGAAACAGACTTAGG (protein concentration 1 nM)” came in with a TF binding intensity of 448.

On to “CCTGTTCTGTGTTTGGAGCCAGCAGAGCAGGGAGGA (protein concentration 10 nM)”, for which the TF binding intensity stood at 153.

Sequence “CCAGCCAACCCAAAGACCACACCCCACCACCTCCTC (protein concentration 1 nM)” came in with a TF binding intensity of 491.

As to “CATTAGTAAACCCTTACCACACCCAAACAACAAAAG (protein concentration 1 nM)”, the TF binding intensity is 541.

Take “ACGGAGCTTGCTCTGGCCATCTCTGTCCCTGCCTGT (protein concentration 10 nM)”: the TF binding intensity is 102.

“TTTTTAAATTCGGTTTTGTGTTTTATCTTCAATTTC (protein concentration 10 nM)”: the TF binding intensity was 105.

The sequence “TGACCGGCAGGCCCGAAGCCCCCTGGGATGCCTGGC (protein concentration 10 nM)” had a TF binding intensity of 105.

On to “AGTTATTCTAGCTCAAACCAAGTTATTTTTCACTTT (protein concentration 10 nM)”, for which the TF binding intensity was 108.

“GTTTGGCTTTCAGAGTGTGGTTTGGATTCCTAACAG (protein concentration 1 nM)” had a TF binding intensity of 450.

On to “TGGACTATATCAAGTGTGAACGATCATACTTGTTAT (protein concentration 10 nM)”, for which the TF binding intensity was 124.

As to “CAGGCATCTGTCATGCCCAGTAATTAATTGCTCCAA (protein concentration 10 nM)”, the TF binding intensity was 117.

“GGGTGGTGGGGCTTTCTTAGCAGCAAAATGTTCGCG (protein concentration 10 nM)” gave a TF binding intensity of 223.

Sequence “TTATAGGTGAGAGCTACCATGCCTGGTCCTATTTAA (protein concentration 10 nM)” gave a TF binding intensity of 97.6.

For the sequence “GAGATGCAGCAGCGTCTCCCAGTCCTCACCGCGGCC (protein concentration 10 nM)”, the TF binding intensity was determined as 112.

“AACACTCAGTGTATTTTAATAAACAACATTTTTTAA (protein concentration 10 nM)”: the TF binding intensity was determined as 96.6.

In turn, “GATGCTCTGATACGCGCTGAAAAGAAGTCAGGCTTC (protein concentration 10 nM)” displayed a TF binding intensity of 134.

Turning to “TCCGATGTTACCTGGGCTGGGCCATGGAGAATGGCG (protein concentration 10 nM)”, the TF binding intensity turned out to be 112.

Turning to “CTCCTAATTCTGCATGCAACACTCTCCAGAGAGCTG (protein concentration 10 nM)”, the TF binding intensity is 136.

With “CCCCTGTGCAACCTTTCATTCCCTAAGCCACTTTTC (protein concentration 10 nM)”, the TF binding intensity is 139.
